Screens as filed in PubChem.
Most compounds without a hit are left out; they make up all but 0.86% or so of the library.
AMA1 RON2 block: inhibitors of Plasmodium falciparum AMA1-RON2 interaction; AlphaScreen AMA1-biotinylated RON2 peptide binding; Potency, µM (top dose mostly 58.2 µM), inactives show at the highest dose activity change, negative = inhibition, hits mostly inhibitors; hit rate 0.2% among 360,000;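 further: 0% = vehicle wells and -100% = peptide control; nearly all actives have a fitted effect of over 45% in size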
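AMA1 (3D7) with his tag at 25 nM final met compounds first, then biotinylated RON2 peptide at 25 nM; detection used donor plus acceptor beads, 10 µg/mL apiece, read by AlphaScreen after 30 min at room temperature.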
NS1 inh: inhibitors of influenza NS1 protein function. AID 2326. hit rate 0.4% among 270,000. Potency, µM (titrated, usually from 46.1 µM), without a hit: at the top dose activity, positive = more growth; calls by dose curve; further: actives are rising curves; nearly all actives have a fitted effect of over 50% in size
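Read-out: OD600 growth recovery of NS1-expressing budding yeast. Cells grown overnight at 30C in -URA glucose medium, washed, resuspended and diluted 1:100 in 2% galactose assay medium, pH 6.0. Same strain lacking NS1 served as positive control.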
AmpC inh detg: blocks E. coli AmpC beta-lactamase in detergent assay | P00811 | AmpC hydrolysis of nitrocefin, absorbance 480 nm, 0.01% Triton | Potency, µM (top dose mostly 114 µM), without a hit: at the top dose activity change, negative = inhibition, most hits filed as inhibitors | hit rate 0.041% among 370,000;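 further: 0% = no-compound wells and -100% = no-enzyme wells; nearly all actives have a fitted effect of over 25% in size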
Target sequence (P00811 whole entry, looked up): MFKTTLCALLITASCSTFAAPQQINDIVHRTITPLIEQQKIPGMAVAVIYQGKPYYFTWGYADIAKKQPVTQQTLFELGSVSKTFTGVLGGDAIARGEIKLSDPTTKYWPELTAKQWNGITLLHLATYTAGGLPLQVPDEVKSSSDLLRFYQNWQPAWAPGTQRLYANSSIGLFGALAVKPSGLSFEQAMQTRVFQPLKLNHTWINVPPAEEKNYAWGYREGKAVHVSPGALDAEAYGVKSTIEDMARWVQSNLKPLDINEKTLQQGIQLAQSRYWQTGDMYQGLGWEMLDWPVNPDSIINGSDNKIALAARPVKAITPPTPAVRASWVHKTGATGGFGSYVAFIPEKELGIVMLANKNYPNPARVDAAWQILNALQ
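AmpC (5.3 nM in the dispensed reagent) in 20 mM phosphate pH 7.0 with 0.01% (detergent screen) or 0.0001% Triton X-100 was preincubated with compounds for 15 min at room temperature. Nitrocefin was then added from an 800 uM solution, and hydrolysis was followed at 480 nm.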
AmpC no deterg: inhibitors of E. coli AmpC beta-lactamase without detergent; Potency, µM (doses to about 57.1 µM), without a hit: at the top dose activity change, negative = inhibition, actives largely listed as inhibitors; AID 485341; P00811; AmpC nitrocefin hydrolysis, absorbance 480 nm, 0.0001% Triton; hit rate 0.52% among 330,000;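 further: plate controls were no compound for no effect and no enzyme for full effect; nearly all actives have a fitted effect of over 20% in size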
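AmpC (5.3 nM in the dispensed reagent) in 20 mM phosphate pH 7.0 with 0.01% (detergent screen) or 0.0001% Triton X-100 was preincubated with compounds for 15 min at room temperature. Nitrocefin was then added from an 800 uM solution, and hydrolysis was followed at 480 nm.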
Active calls of the source: *; ? = inconclusive; / = no result given; [ ] = another dose, or the depositor's remark. Unless noted, the call rests on the fitted dose curve; in most records, active means well fitted curve in the direction sought with a large enough effect; inconclusive means small, poorly fitted or top-dose-only effect, or another doubt; inactive means no such curve, though single readings can be large; an effect the other way counts as inactive or inconclusive. Potency means the concentration at half of the fitted maximal effect.

SMILES	AMA1 RON2 block	NS1 inh	AmpC inh detg	AmpC no deterg
CCC(Sc1nc2ccsc2c(=O)n1Cc1ccc(C(=O)O)cc1)C(=O)Nc1ccc(C)c(Cl)c1 (stereo not given)	-6%	-19%	-1%	8.9µM*
Cc1ccc(S(=O)(=O)N2CCC(C(=O)N[C@@H](C)C(=O)Nc3ccc(F)cc3)CC2)cc1	-4%	10%	-9%	23%
COc1cc2c(cc1OC)C(Cc1ccc(O)cc1)NCC2 (stereo not given)	19%	?	?	-30%
COc1ccc(S(=O)(=O)n2ccc(C(C)Oc3ccc(-c4ccccc4)c(F)c3)n2)cc1 (stereo not given)	0%	7%	3%	0.4µM*
Oc1ccccc1C1CC(c2cccs2)=NC(c2cccc(Br)c2)N1 (stereo not given)	-2%	/	6%	-21%
CCCCCC(=O)Nc1cccc(C2=NOC3(C2)C[C@@H](C(N)=O)N(C(=O)C2(C)CC2)C3)c1 (stereo not given in full)	12%	3%	3%	44%
Cc1cc(N(C)C)ccc1N=Nc1ccc2ncccc2c1	11µM*	-8%	-4%	4%
COc1ccc2[nH]cc(CCn3ccc(O)c(C/C=C/c4ccccc4)c3=O)c2c1	?	?	0%	16µM*
COc1ccc(CN2CCN(Cc3ccc(C(F)(F)F)cc3)CC2)c(OC)c1	25µM*	-3%	3%	88%
CCOC(=O)[C@@H](NC(=O)/C=C/[C@H]1O[C@@H](n2ccc(=O)[nH]c2=O)[C@H](O)[C@@H]1O)C(C)C	2%	/	/	/
CC(=O)Nc1ccc(S(=O)(=O)Oc2ccc(C(=S)N3CCCCC3)cc2)cc1	-17%	2%	-20%	-33%
Cc1cccc(NC(=O)CSc2nc(C3CCCC3)nc3c2c(=O)n(C)c(=O)n3C)c1C	/	/	-7%	/
CC(C)(C)c1ccc(C(=O)NNc2cc(N3CCCCC3)nc(N3CCCCC3)n2)cc1	16%	5%	-1%	0.16µM*
COc1ccccc1N1CCN(C2CCCN(C(=O)c3cc(C4CC4)on3)C2)CC1 (stereo not given)	-9%	0%	?	47%
Cc1ccc(S(=O)(=O)c2cc3ccccc3oc2=Nc2ccc3c(c2)OCCO3)cc1	-4%	-8%	-5%	3.2µM*
Cc1ccc(C(=O)Nc2ncc(Cc3ccc(F)cc3)s2)o1	1%	-6%	?	32µM*
Cc1ccc2oc(C(=O)N(Cc3ccc(N(C)C)cc3)CC3CCCO3)c(C)c2c1 (stereo not given)	18µM*	-20%	-1%	82%
C=C(C)Cn1c2ccc(NC(=O)NCc3ccc(F)cc3)cc2c(=O)n1C	1%	/	/	/
CC1(OC(=O)CCc2ccccc2)C(=O)C=C2C=C3CCCN3C=C2C1=O (stereo not given)	?	4%	-2%	39%
Cc1coc2c1C(=O)C(=O)c1c-2ccc2c1CCCC2(C)C	?	-21%	-1%	10µM*
COc1ccc(-c2ccc(C(=O)NCc3ccc(N(C)C)cc3)c3occc23)c(C)c1	8.9µM*	/	/	/
O=C(COC(=O)c1c2c(nc3ccccc13)/C(=C/c1ccco1)CC2)NC1CCCC1	-9%	23%	-11%	18µM*
Cc1cc(O)c2c(c1O)C(=O)[C@]13C(=C2O)C(=O)[C@@H]2[C@@H](O)[C@H]1[C@@H]1[C@H](O)[C@H]3C(=O)C3=C(O)c4c(O)cc(C)c(O)c4C(=O)[C@]312	-42%	/	/	28µM*
CCOc1ccccc1NC(=O)CN(c1ccc(OC)cc1)S(=O)(=O)c1c(C)[nH]c(=O)[nH]c1=O	0%	6%	-2%	-7%
CC1=C(C(=O)NCc2ccccn2)C2(CCC(C)CC2)OC1=O (stereo not given)	54%	-6%	?	2.8µM*
SMILES	AMA1 RON2 block	NS1 inh	AmpC inh detg	AmpC no deterg
Fc1ccccc1CNC(=S)Nc1cccc(C(F)(F)F)c1	41%	-36%	-10%	-32%
Cc1ccc(-n2c(=O)c3oc4ccccc4c3n(Cc3ccccc3)c2=O)cc1C	/	/	1%	/
CC(C)=CCc1c(O)c(CC=C(C)C)c2c(c1O)C(=O)CC(c1ccc(O)cc1)O2 (stereo not given)	-16%	-3%	14%	14µM*
Cc1ccccc1CN1C(=O)c2ccccc2S(=O)c2ccc(C(=O)NCc3ccco3)cc21 (stereo not given)	/	/	0%	/
CCOc1ccc2nc(SC3CC(=O)N(c4cccc(OC)c4)C3=O)sc2c1 (stereo not given)	59%	-31%	-14%	8.9µM*
O=C(CSc1ccsc1[N+](=O)[O-])Nc1cc(F)ccc1F	-15%	/	-1%	-54%
CCc1cccc(C)c1NC(=O)Cn1c(NCCO)nc2ccccc21	-8%	-3%	-4%	-26%
O=C(N/N=C/c1ccccc1)c1ccc(CN2C(=O)c3cccc4cccc2c34)cc1	-6%	16%	-4%	?
CC(C)(C)c1ccc(C(=O)c2c[nH]c(C(=O)NCCc3ccccn3)c2)cc1	5%	/	-8%	-24%
O=[N+]([O-])c1ccccc1-c1ccc(C(=S)N2CCCC2)o1	0%	/	-14%	-2%
CCc1nnc(NC(=O)CSc2sc3c(O)cc(=O)[nH]c3c2C#N)s1	10µM*	23%	1%	-39%
COc1cccc(CNC(=O)[C@@H]2CCCN2C(=O)[C@@H]2CCCN2C(=O)c2cccc3ccccc23)c1	-1%	/	/	/
C=CCNc1nc(NCCOC)c2sc(-c3ccccc3)cc2n1	-5%	/	/	/
CCCc1cc(=O)oc2cc(C)c3c(-c4ccccc4)coc3c12	/	/	15%	/
Cc1nn(-c2ccc(F)cc2)c(Cl)c1/C=N/NC(=O)c1cccs1	-10%	9%	-1%	28µM*
Nc1cc([N+](=O)[O-])ccc1Nc1ccc(O)cc1	-24%	-49%	1%	32µM*
COc1cccc(/C=N/NC(=O)c2cc(-c3cccn3C)n[nH]2)c1	-23%	16%	-14%	13µM*
N#CC(C#N)=C1NC2(CCCCC2)Cc2ccccc21	-11%	-1%	6%	-24%
Fc1ccc(N2CCN(c3ncnc4nc[nH]c34)CC2)cc1	0%	-2%	?	20µM*
CCc1ccccc1NC(=O)C1(S(=O)(=O)c2ccc(C)cc2)CC1	7%	-25%	-11%	0%
Nc1ccccc1Nc1cc(-c2ccccc2)[nH]n1	-10%	17%	1%	1.1µM*
CCCC[n+]1c2ccccc2cc2ccccc21	0%	-58%	32µM*	-24%
Cc1ccc2c(c1)N(C(=O)NC1CCCCC1)C(C)(C)CC2C (stereo not given)	4%	5%	-8%	-3%
CCOC(=O)C1(C(=O)OCC)CC1c1ccccc1 (stereo not given)	-4%	3%	1%	4.5µM*
CC(C)(C)c1ccc(C(=O)Cn2cnnc2C#N)cc1	-6%	14%	2%	-36%
O=C(Cn1cc2c(n1)CCCCC2)NCCCN1CCOCC1	-2%	-2%	?	45µM*
O=C(c1cc2ccccc2oc1=O)N(Cc1ccccc1)Cc1ccc2c(c1)OCO2	-14%	27%	-10%	-5%
